VP16 counter: counter-screen for ROR gamma inhibitors: Gal4-VP16 reporter | Potency, µM (top dose mostly 53.6 µM), inactives show at the highest dose activity, negative = inhibition, most hits filed as inhibitors | actives 3.5% (n = 310,000) | Drosophila S2 Gal4-VP16 UAS-luciferase, luminescence, 20 h;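 also: Gal4-VP16 expression switched on by copper sulfate through the metallothionein promoter; % is scaled to controls: 0 for no effect and ±100 for the full control effect; nearly all actives have a fitted effect of over 50% in size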
Epigenetic reg: epigenetic control regulation, reporter derepression; murine LDR cells, GFP reporter derepression, 30 h; actives 0.2% (n = 280,000); Potency, µM (highest dose often 53.9 µM), inactives show top-dose GFP activation, hits mostly activators; AID 1865; also: % of control where 0% means no effect; nearly all actives have a fitted effect of over 60% in size
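Reporter derepression read as number of fluorescent GFP-positive objects, 20-120 um in size, counted by laser-scanning cytometer. Mouse LDR line with an epigenetically silenced CMV-GFP locus; compound incubation 30 h, 37 C.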
RORg inh: inhibitors of mouse ROR gamma transcriptional activity. P51450. Drosophila S2 Gal4-RORgamma UAS-luciferase reporter, 20 h. Potency, µM (top dose mostly 53.6 µM), for inactives: at the top dose activity change, negative = inhibition, hits mostly inhibitors. actives 5.4% (n = 310,000). AID 2551; also: % is scaled to controls: 0 for no effect and ±100 for the full control effect; nearly all actives have a fitted effect of over 60% in size
Target sequence (P51450 whole entry, looked up, the tested form may be a part): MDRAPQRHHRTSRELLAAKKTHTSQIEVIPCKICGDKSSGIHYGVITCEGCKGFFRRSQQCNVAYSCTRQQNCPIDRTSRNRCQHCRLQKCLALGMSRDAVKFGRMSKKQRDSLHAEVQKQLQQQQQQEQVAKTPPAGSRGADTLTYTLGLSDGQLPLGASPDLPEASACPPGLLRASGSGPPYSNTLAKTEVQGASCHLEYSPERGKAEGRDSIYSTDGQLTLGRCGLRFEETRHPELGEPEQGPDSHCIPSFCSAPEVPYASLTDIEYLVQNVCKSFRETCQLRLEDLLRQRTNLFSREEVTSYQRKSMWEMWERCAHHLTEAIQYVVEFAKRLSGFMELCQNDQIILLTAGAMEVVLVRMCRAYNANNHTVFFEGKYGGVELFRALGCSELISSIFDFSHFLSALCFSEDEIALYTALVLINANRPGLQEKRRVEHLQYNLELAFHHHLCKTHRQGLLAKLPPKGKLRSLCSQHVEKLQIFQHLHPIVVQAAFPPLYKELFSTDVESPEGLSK
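In this cell-based reporter format, copper sulfate (700 uM final) drives Gal4–ROR gamma fusion expression from a metallothionein promoter in Drosophila Schneider cells; compounds preincubated 1 hr, reporter read after 20 hr at ambient temperature.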
Sfp inh: inhibitors of Bacillus subtilis Sfp phosphopantetheinyl transferase; Biochemical Sfp PPTase activity, qHTS; Potency, µM, without a hit: largest response in the series, negative = inhibition, hits mostly inhibitors; actives 3.5% (n = 310,000);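 also: the enzyme is Sfp with the accession as filed and its product quenches rhodamine fluorescence; 0% = enzyme reaction without inhibitor and -100% = no enzyme wells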
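Step 1, compound plus 15 nM Sfp-PPTase, 15 min, room temperature. Step 2, add rhodamine-CoA (5 uM) and BHQ-2-YbbR (12.5 uM). Step 3, read 525/598 nm fluorescence at 0 and 30 min.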
PINK1 expr mod: PINK1 expression modulation. PINK1 immunofluorescence, high-content cytometry, 24 h. Potency, µM (doses to about 76.6 µM), inactives show at the top dose activation (PINK1 increase), actives largely listed as activators. actives 0.2% (n = 410,000). AID 624263; active = well fitted activation curve with a large enough effect; inconclusive = small, poorly fitted or top-dose-only effect; cell line not stated here; also: % of control where 0% means no effect; nearly all actives have a fitted effect of over 65% in size
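Readout is PINK1 immunofluorescence, quantified alongside mitochondrial, cell and nuclear markers by laser-scanning microplate cytometry. Cells from a stable line were exposed to compound titrations (5 concentrations) for 24 hours, with CCCP controls.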
ClpP mod: qHTS Assay for Activators of ClpP | actives 1.9% (n = 340,000) | Potency, µM (series often up to 57.5 µM), inactives show top-dose activity change, negative = active | ATP-dependent Clp protease proteolytic subunit (Bacillus subtilis (strain 168)), P80244 | purified B. subtilis ClpP, FRET peptide cleavage, 20 min; active = well fitted falling curve with a large enough effect; inconclusive = small, poorly fitted or top-dose-only effect; inactive = no such curve, though single readings can be large or run the other way; also: the source files actives as falling curves though it sought activators and does not explain the sign; nearly all actives have a fitted effect of over 65% in size
Target sequence (P80244 whole entry, looked up): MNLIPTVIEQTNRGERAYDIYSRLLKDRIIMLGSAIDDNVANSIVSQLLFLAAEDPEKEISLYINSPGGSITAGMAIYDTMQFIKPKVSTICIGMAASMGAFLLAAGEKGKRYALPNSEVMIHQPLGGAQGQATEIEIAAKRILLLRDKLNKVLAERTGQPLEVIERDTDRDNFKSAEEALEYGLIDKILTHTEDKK
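Purified B. subtilis ClpP, 10 microg/mL final in Tris/HCl pH8 with KCl, BSA, glycerol and Tween-20, cleaved an Abz/nitrotyrosine-quenched decapeptide. Fluorescence (ex 320, em 430) was read at 0 and 20 min at room temperature. Delta was normalized to 5.8 microM ADEP and DMSO/no-enzyme controls.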
* = called active by the depositor; ? = inconclusive; / = no result shown; ! = repeats disagree; [ ] = dose if it differs, or a comment. The list is not random: actives were taken first. Their share in the collection is about 8.1%. Unless noted, calls follow the shape of the dose curve; as a rule, active = well fitted curve in the direction sought with a large enough effect; inconclusive = small, poorly fitted or top-dose-only effect, or another doubt; inactive = no such curve, though single readings can be large; an effect the other way counts as inactive or inconclusive. Potency is read from the fitted curve at half-maximal effect.

SMILES | VP16 counter | Epigenetic reg | RORg inh | Sfp inh | PINK1 expr mod | ClpP mod
COc1cccc(/C=C2\SC(=S)N(CCCC(=O)Nc3cccc(C(=O)O)c3)C2=O)c1 | / | / | / | / | -0.4% | 0.7%
CCOC(=O)c1sc2nc(CC(=O)OC)nc(NCc3ccc(F)cc3)c2c1C | -9.3% | 0.9% | 27.2% | 15.4% | 0.6%[38.3 µM] | 3.55µM*
Cc1ccc(NC(=O)CSc2nnc(-c3ccco3)o2)c(C)c1 | 5.2% | -6.3% | 0.1% | 5.5% | -1.6% | /
COc1ccc2c(=O)c3c(=O)n(Cc4ccco4)c(-c4ccc(C)cc4)nc3oc2c1 | -0.7% | 3.0% | -9.7% | 25.1µM* | 0.2% | -1.1%
Cc1ccsc1/C=N\NC(=O)c1n[nH]c2c1CCC2 | 7.08µM* | -1.0% | 3.98µM* | -1.5% | 11.1% | -2.5%
CCN1c2ccccc2-c2nc3ccccc3n2C1c1ccccn1 (centres undefined) | -11.0% | -1.0% | 8.91µM* | 0.5% | 0.6% | ?
S=C(NCc1cccc(Cl)c1)NCc1ccco1 | ? | / | -107.0% | 0.4% | -0.2% | -1.8%
Cc1ccc2sc(NNC(=O)C3COc4ccccc4O3)nc2c1C (centres undefined) | 8.91µM* | 0.6% | 2µM* | ? | 3.8% | -3.5%
C=CCn1c(=S)[nH]c2nc3c(cc2c1=O)CCCC3 | 7.08µM* | -1.1% | 7.08µM* | 3.9% | -4.9%[38.3 µM] | -4.3%
CC1(C)CC(C(=O)N2CCOc3ccc(CN4CCN(Cc5ccccn5)CC4)cc3C2)CCO1 (centres undefined) | / | / | / | / | -0.4% | /
CC(C)Cc1cc(-c2ccco2)c(C#N)c(N)n1 | 5.9% | -3.4% | 14.8% | -3.9% | 0.3% | 3.16µM*
CCOc1cc(NC(=S)Nc2cccc(OC)c2)c(OCC)cc1NC(=O)C1CC1 | ? | 1.3% | 7.08µM* | -11.4% | 0.5% | 0.0%
COc1cc2c(cc1NC(=O)COC(=O)C1CC(=O)N(Cc3ccco3)C1)oc1ccccc12 (centres undefined) | 7.94µM* | 0.1% | 8.91µM* | 3.4% | 1.0% | 25.1µM*
COC(=O)[C@@H]1[C@@H](C#N)C2(c3ccccc3-c3ccccc32)N(c2ccc(Cl)cc2)N1C#N | 10µM* | ? | 15.8µM* | ? | -2.1% | -11.0%
COCCCn1c(=N)c(S(=O)(=O)c2ccccc2)cc2c(=O)n3cccc(C)c3nc21 | / | 0.2% | / | / | 5.0% | 0.2%
C=CCC1(CC=C)CCCN1C(=O)c1cc(COc2ccc(C)nc2)on1 | 8.91µM* | / | ? | 13.8% | 0.5% | 3.7%
COc1cccc(N2CC(NC(=O)c3cc(Cl)ccc3OC)CC2=O)c1 (centres undefined) | / | -0.7% | / | / | -1.0% | -6.5%
CCOC(=O)c1c(-c2ccc(C)o2)csc1NC(=O)CSc1nncs1 | -0.8% | ? | -6.0% | 7.94µM* | 2.8%[38.3 µM] | -1.3%
O=C(NC(=S)N1CCCC(C(F)(F)F)C1)c1ccc(F)cc1 (centres undefined) | 0.708µM* | / | 0.562µM* | 7.3% | 5.4% | /
CC1(C)CC(=O)C2=C(C1)c1c(ccc3ccccc13)NC2c1cc([N+](=O)[O-])cc([N+](=O)[O-])c1O (centres undefined) | ? | -1.4% | ? | 3.98µM* | 1.4% | /
CC(C)(C)NNC(=S)Nc1ccc(S(=O)(=O)N2CCOCC2)cc1 | ? | -0.6% | 5.62µM* | ? | 2.7% | /
N#Cc1ccccc1NC(=O)CSC1=Nc2ccccc2C2CC=NN12 (centres undefined) | ? | -3.6% | 11.2µM* | -13.8% | 0.6% | /
O=C(N/N=C/c1ccccn1)c1cc(Br)ccc1O | 4.47µM* | / | 3.98µM* | 5.1% | 1.4% | -1.6%
CCOc1ccc(/C=N/NC(=S)NC2CC3C=CC2C3)cc1 (centres undefined) | 3.16µM* | 0.5% | 1µM* | 1.5% | 4.7% | -3.7%
O=C(/C=C/c1ccccc1)Nc1nc2n(n1)C(c1ccc(F)cc1)C=C(c1ccccc1)N2 (centres undefined) | / | -3.6% | / | / | 0.0% | -19.7%
SMILES | VP16 counter | Epigenetic reg | RORg inh | Sfp inh | PINK1 expr mod | ClpP mod
N#CC[n+]1cc(-c2ccc(Cl)cc2)n2c1CCC2 | -3.2% | -2.9% | 4.2% | -7.7% | ? | 0.0%
O=C(Nc1ccc(/C=C/c2nc3ccccc3o2)cc1)c1ccc(F)cc1 | 2.8% | 1.0% | 1.0% | 26.2% | 1.8% | 3.16µM*
COc1ccc(CNC(=S)Nc2ccccc2-c2ccccc2)cc1 | 7.08µM* | -1.4% | 2µM* | -14.4% | / | /
O=C(NC1CCCc2ccccc21)c1cn2ccccc2n1 (centres undefined) | 8.9% | -1.6% | 34.3% | 13.0% | -2.0% | ?
Cc1c2cccn2cc[n+]1C | -2.6% | 5.5% | -27.2% | -3.7% | 6.3% | 10µM*
Cc1cc(NC(=S)NC(=O)/C=C/c2ccc(S(=O)(=O)N3CCOCC3)cc2)ccc1Br | -6.4% | 0.9% | 7.08µM* | 14.1% | 0.9% | /
Cc1cc(C)c2c(c1)[C@@H]1C=CC[C@@H]1[C@H](c1ccc(S(=O)(=O)N3CCOCC3)cc1)N2 | ? | 0.0% | -1.0% | 10µM* | -0.5% | -9.4%
CCOc1cc(NC(=S)NCC2CCCO2)c(OCC)cc1NC(=O)c1ccc(F)cc1 (centres undefined) | ? | -0.1% | ? | 6.5% | 1.5% | -2.5%
CN1CCN(c2ncc3nc(-c4ccc(F)cc4)c(=O)n(Cc4cccs4)c3n2)CC1 | 2.1% | / | ? | -20.5% | 3.1% | /
N#C/C(=C/c1cn(-c2ccccc2)nc1-c1cccc(OCc2ccc(F)cc2)c1)C(=O)NCCCn1ccnc1 | 11.2µM* | -1.9% | ? | ? | 1.2% | ?
COC(=O)C1=NN(C(=O)c2ccc(C)cc2)C(O)(c2ccc(Cl)cc2)C1 (centres undefined) | -5.9% | -2.1% | -34.9% | 5.9% | / | -1.7%
CCN(C(=O)C1CCN(S(=O)(=O)c2c(C)noc2/C=C/c2ccc(C)cc2)CC1)c1cccc(C)c1 | / | -0.6% | / | / | 0.3% | 1.6%
CCN(CC)c1nc2c(S(=O)(=O)c3ccc(C)cc3)nnn2c2ccsc12 | / | -3.7% | / | / | 1.2% | -6.4%
COc1ccc(/C=N/NC(=O)c2ccc3c(c2)OCCO3)cc1[N+](=O)[O-] | -1.0% | 0.0% | 19.9% | 7.4% | 6.9% | -3.8%
Cc1ccccc1Cn1c(=O)n(CC2CCC(C(=O)N3CCC(C)CC3)CC2)c(=O)c2sccc21 (centres undefined) | / | 1.5% | / | / | 0.4% | -5.4%
CCC1C/C(=C/c2ccco2)C(=O)/C(=C/c2ccco2)C1 (centres undefined) | ? | ? | ? | 31.6µM* | / | /
C/C(=N\NC(=O)c1nc2ccccn2c1C)c1ccc2c(c1)OCO2 | ? | 0.0% | -80.1% | -10.9% | 0.9% | -2.5%
c1ccc(-c2nc(-c3cnc4ccccc4n3)cs2)cc1 | / | / | / | / | -0.2% | -1.8%
O=C(Nc1cccc2cccnc12)c1ccc(-c2cccc(Cl)c2)o1 | / | -0.2% | / | / | 1.7% | -13.7%
O=C(NCCc1ccccc1)[C@@H]1CC=C[C@@H]2CCN(C3CC3)C(=O)[C@@H]21 | / | / | / | / | / | -0.7%
Cc1nc([N+](=O)[O-])c(Br)n1CC(=O)c1ccccc1 | ? | -1.0% | 3.98µM* | 19.0% | 13.7% | -3.1%
Cc1ccc(N2CCN(S(=O)(=O)c3ccc4oc(=O)c5ncn(C)c5c4c3)CC2)c(C)c1 | / | 4.2% | / | / | 0.4% | -2.1%

Screening results deposited in PubChem BioAssay by National Center for Advancing Translational Sciences (NCATS).
